Test results taken from paper PMC7862700, “An all-to-all approach to the identification of sequence-specific readers for epigenetic DNA modifications on cytosine”.

Assays:
Test in all cases: DAPPL (digital affinity profiling via proximity ligation, sequencing); 10 mM Tris-HCl pH 7.5, 50 mM NaCl, 1 mM DTT, 4% glycerol, room temperature, 30 min; GST-TFs on glutathione beads, 16-mer random dsDNA library, 0.1% formaldehyde crosslink after washing; high values mean tight binding
Settings in all cases: protein: recombinant; tags: N-terminal GST; dsDNA, one strand shown
ELK1 = biological target: T1, ELK1 (Homo sapiens, UniProt P19419 1-428)
T1 sequence: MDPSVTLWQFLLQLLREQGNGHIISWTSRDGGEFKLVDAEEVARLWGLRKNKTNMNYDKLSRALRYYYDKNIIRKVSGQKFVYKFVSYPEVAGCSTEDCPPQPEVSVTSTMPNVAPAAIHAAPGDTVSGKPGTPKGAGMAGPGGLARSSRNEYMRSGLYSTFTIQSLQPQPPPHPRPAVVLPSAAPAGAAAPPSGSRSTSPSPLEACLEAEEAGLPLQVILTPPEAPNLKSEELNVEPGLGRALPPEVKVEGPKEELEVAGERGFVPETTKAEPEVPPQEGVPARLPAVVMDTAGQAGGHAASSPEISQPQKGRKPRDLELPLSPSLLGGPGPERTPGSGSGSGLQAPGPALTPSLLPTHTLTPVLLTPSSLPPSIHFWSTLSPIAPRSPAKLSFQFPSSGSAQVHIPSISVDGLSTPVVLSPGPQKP
Summary of the method: (§1)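 Sequencing on an Illumina NextSeq500 followed washing, crosslinking with 0.1% formaldehyde, proximity ligation (BsaI/T4 ligase, 1 h, 37 °C) and PCR amplification of pools that had been incubated for 30 min at room temperature with 200 nmole of a random double-stranded 16-mer DNA library in Tris/NaCl/DTT/glycerol buffer. Each pool held DNA-barcoded human transcription factors, expressed in yeast as GST fusions and captured on glutathione beads, plus a tag-only sample. Binding signal is a hexamer's read frequency for a factor divided by its frequency in the tag-only sample.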

GABPA = biological target: T2, GABPA (Homo sapiens, UniProt Q06546 1-454)
T2 sequence: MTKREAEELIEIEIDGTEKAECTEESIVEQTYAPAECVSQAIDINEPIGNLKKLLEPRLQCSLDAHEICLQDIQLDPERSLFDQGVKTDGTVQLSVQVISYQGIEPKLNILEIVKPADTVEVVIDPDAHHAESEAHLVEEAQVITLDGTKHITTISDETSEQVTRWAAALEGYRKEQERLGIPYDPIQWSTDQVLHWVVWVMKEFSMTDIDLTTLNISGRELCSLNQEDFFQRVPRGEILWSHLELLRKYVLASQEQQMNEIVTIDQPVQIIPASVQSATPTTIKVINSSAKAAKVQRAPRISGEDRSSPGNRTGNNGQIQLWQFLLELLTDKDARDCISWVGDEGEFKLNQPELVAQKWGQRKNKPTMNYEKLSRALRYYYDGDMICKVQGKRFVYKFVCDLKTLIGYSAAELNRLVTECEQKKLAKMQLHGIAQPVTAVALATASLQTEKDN
Summary of the method: as §1

ERG = biological target: T3, ERG (Homo sapiens, UniProt P11308 1-479)
T3 sequence: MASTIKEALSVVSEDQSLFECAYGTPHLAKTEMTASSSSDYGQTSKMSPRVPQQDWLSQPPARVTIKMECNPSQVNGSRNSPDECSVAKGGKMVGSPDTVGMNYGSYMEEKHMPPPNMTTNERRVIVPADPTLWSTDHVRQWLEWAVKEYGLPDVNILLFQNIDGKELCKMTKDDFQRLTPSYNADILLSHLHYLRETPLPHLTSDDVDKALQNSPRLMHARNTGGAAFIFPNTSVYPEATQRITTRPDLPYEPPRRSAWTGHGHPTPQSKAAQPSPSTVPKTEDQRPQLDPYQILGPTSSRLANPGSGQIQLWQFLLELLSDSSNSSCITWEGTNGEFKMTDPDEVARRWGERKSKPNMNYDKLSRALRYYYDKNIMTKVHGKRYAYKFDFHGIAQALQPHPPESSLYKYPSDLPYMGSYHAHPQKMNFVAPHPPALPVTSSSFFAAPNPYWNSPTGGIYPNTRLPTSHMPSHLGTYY
Summary of the method: as §1

ELF1 = ELF1 (Homo sapiens, UniProt P32519 1-619)
Chain of ELF1 (P32519 whole entry): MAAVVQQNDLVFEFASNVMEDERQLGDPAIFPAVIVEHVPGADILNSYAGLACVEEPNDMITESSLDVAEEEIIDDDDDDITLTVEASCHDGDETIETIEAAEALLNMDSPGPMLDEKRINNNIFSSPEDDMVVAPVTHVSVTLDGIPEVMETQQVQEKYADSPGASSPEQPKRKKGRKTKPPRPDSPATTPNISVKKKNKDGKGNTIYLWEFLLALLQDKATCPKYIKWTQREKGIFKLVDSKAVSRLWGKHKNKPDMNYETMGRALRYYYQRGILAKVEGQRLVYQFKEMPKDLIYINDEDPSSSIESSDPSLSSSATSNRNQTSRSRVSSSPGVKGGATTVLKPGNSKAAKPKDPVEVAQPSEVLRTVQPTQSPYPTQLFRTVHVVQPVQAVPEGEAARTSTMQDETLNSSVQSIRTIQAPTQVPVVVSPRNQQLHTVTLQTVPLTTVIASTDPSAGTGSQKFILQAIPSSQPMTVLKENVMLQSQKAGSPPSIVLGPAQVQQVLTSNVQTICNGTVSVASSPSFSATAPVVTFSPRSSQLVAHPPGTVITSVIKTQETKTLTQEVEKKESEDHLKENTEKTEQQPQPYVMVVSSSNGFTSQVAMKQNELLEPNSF
Summary of the method: as §1

ETV5 = ETV5 (Homo sapiens, UniProt P41161 1-510)
Chain of ETV5 (P41161 whole entry): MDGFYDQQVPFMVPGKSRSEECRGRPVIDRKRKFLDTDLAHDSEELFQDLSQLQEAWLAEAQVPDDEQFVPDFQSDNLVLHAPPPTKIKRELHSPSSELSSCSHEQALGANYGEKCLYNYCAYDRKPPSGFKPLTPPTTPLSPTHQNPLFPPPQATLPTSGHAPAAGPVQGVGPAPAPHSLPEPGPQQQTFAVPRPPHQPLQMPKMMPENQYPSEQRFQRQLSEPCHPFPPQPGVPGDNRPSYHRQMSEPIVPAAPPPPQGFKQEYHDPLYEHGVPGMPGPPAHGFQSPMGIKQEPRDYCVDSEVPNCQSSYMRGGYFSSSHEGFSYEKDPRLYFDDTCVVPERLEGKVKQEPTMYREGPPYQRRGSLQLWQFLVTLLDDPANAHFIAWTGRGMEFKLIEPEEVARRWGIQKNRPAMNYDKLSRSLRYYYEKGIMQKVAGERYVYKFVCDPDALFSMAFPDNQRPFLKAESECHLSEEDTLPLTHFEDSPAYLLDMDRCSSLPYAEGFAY
Summary of the method: as §1

ELK4 = biological target: T4, ELK4 (Homo sapiens, UniProt P28324-2 1-405)
T4 sequence: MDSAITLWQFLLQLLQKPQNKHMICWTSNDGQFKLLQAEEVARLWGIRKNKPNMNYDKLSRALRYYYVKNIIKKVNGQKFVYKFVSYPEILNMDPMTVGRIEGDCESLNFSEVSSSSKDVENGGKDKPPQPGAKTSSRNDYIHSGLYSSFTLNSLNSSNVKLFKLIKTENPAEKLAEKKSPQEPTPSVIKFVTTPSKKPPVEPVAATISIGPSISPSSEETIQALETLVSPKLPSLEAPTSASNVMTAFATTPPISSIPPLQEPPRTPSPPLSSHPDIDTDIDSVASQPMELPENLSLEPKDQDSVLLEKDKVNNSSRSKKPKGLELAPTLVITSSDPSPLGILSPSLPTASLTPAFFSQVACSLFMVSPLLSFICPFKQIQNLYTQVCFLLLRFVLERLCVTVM
Summary of the method: as §1

ETV2 = biological target: T5, ETV2 (Homo sapiens, UniProt O00321 1-342)
T5 sequence: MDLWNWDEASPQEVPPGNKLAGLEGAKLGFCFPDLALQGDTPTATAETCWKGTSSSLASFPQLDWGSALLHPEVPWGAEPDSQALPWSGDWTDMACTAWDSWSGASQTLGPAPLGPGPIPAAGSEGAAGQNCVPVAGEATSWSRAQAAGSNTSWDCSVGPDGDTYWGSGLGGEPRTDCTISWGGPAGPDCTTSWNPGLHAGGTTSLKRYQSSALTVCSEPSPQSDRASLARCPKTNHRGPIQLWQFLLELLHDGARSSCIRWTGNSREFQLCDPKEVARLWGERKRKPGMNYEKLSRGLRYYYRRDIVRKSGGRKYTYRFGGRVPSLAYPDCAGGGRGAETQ
Summary of the method: as §1

ERF = biological target: T6, ERF (Homo sapiens, UniProt P50548 1-548)
T6 sequence: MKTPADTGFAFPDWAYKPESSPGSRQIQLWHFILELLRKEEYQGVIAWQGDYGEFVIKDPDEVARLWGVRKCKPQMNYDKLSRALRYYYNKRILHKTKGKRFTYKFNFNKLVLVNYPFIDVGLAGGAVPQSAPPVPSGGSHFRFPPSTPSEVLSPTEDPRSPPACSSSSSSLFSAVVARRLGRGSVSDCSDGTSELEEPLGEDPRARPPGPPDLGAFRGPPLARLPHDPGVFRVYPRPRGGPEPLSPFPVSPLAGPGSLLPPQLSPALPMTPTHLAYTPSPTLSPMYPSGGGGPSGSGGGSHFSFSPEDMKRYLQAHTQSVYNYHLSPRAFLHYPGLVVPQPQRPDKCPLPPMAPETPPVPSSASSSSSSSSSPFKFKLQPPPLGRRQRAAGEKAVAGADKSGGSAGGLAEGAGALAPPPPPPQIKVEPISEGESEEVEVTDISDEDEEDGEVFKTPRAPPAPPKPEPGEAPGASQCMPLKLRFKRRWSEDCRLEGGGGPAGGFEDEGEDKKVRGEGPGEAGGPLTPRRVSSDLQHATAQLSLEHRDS
Summary of the method: as §1

ETV3L = biological target: T7, ETV3L (Homo sapiens, UniProt Q6ZN32 1-361)
T7 sequence: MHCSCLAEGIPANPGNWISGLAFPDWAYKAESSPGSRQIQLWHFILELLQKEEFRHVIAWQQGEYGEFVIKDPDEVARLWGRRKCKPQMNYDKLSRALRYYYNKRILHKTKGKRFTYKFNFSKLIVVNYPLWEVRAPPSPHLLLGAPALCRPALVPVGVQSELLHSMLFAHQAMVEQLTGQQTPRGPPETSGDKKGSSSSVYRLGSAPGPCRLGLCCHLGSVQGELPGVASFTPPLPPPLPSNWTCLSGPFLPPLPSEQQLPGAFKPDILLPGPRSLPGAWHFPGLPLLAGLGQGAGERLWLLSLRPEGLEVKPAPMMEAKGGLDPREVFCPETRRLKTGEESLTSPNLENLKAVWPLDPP
Summary of the method: as §1

SPDEF = biological target: T8, SPDEF (Homo sapiens, UniProt O95238 1-335)
T8 sequence: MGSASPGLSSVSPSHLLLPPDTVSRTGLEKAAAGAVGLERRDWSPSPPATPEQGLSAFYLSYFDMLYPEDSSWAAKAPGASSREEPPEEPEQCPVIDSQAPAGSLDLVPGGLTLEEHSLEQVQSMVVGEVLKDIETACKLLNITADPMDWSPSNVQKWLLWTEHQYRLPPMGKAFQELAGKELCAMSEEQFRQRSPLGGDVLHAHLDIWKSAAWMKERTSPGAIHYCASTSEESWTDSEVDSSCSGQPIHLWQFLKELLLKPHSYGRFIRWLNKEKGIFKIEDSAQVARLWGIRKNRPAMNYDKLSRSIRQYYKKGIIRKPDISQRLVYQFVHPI
Summary of the method: as §1

ETV7 = biological target: T9, ETV7 (Homo sapiens, UniProt Q9Y603 1-341)
T9 sequence: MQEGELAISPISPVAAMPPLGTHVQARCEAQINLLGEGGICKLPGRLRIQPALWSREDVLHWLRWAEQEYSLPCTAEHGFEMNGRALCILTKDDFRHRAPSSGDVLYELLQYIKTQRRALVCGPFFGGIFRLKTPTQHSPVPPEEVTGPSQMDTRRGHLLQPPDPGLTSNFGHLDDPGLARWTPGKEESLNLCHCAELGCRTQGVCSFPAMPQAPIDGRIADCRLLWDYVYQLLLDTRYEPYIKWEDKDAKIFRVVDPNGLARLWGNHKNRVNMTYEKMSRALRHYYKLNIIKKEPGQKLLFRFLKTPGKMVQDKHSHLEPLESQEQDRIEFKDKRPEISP
Summary of the method: as §1

ETV3 = biological target: T10, ETV3 (Homo sapiens, UniProt P41162-2 1-143)
T10 sequence: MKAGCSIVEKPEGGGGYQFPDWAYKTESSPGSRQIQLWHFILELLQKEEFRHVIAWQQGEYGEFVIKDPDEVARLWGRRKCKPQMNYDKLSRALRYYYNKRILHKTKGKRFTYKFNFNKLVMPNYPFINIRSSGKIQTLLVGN
Summary of the method: as §1

ETV6 = ETV6 (Homo sapiens, UniProt P41212 1-452)
Chain of ETV6 (P41212 whole entry): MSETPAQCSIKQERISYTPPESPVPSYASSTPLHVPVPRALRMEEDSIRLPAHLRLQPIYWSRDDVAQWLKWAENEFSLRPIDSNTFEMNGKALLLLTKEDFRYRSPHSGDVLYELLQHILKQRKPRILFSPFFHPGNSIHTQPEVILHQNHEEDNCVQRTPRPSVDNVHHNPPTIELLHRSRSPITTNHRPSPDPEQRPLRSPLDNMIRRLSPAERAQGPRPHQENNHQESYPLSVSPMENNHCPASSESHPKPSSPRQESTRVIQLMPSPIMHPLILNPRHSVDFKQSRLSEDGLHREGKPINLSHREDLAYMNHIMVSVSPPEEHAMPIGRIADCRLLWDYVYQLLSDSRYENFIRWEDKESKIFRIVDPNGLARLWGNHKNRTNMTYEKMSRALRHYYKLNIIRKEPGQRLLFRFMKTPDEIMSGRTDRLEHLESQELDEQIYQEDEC
Summary of the method: as §1

SPIB = SPIB (Homo sapiens, UniProt Q01892 1-262)
Chain of SPIB (Q01892 whole entry): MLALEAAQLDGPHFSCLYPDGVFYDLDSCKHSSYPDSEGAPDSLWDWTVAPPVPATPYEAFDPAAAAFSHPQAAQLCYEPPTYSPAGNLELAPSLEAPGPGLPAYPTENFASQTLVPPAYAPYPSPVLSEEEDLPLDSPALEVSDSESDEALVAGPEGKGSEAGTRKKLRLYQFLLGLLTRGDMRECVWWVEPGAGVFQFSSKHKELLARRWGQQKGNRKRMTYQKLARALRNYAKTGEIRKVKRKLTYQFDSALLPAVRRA
Summary of the method: as §1

FEV = biological target: T11, FEV (Homo sapiens, UniProt Q99581 1-238)
T11 sequence: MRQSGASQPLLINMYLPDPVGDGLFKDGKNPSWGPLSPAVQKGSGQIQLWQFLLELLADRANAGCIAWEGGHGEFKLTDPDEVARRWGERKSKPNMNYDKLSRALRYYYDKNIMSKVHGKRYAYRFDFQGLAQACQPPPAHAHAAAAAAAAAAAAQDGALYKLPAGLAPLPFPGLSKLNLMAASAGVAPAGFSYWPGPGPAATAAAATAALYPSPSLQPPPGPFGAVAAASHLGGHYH
Summary of the method: as §1

ELF4 = ELF4 (Homo sapiens, UniProt Q99607 1-663)
Chain of ELF4 (Q99607 whole entry): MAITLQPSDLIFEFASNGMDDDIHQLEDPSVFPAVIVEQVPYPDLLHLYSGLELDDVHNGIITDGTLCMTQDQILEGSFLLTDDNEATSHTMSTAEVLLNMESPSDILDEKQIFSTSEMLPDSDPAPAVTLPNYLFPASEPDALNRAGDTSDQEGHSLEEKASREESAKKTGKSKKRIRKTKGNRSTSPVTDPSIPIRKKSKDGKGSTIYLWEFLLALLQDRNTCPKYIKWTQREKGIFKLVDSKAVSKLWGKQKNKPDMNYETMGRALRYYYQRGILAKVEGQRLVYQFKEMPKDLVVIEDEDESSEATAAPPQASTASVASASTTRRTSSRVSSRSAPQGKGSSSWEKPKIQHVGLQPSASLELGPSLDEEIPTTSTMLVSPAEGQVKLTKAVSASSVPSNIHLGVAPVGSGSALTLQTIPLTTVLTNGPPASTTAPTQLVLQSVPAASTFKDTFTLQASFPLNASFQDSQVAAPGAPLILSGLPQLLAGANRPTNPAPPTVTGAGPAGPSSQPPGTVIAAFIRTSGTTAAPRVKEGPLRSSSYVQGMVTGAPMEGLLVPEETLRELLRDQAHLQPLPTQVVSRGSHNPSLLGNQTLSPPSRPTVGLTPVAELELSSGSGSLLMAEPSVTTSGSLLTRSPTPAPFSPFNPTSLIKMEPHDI
Summary of the method: as §1

ETV1 = ETV1 (Homo sapiens, UniProt P50549 1-477)
Chain of ETV1 (P50549 whole entry): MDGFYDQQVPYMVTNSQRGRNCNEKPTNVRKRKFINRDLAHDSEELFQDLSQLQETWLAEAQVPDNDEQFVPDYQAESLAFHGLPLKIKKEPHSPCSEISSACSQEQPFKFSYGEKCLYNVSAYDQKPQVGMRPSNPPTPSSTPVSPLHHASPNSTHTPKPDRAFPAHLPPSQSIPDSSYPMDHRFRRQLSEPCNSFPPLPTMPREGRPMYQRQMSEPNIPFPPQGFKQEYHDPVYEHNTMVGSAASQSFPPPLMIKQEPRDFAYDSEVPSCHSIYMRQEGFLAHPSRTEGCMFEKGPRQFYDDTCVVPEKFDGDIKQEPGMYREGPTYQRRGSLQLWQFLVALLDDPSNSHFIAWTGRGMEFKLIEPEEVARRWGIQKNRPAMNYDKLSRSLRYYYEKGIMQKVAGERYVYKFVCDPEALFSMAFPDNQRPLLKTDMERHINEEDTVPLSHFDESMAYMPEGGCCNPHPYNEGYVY
Summary of the method: as §1

ETS2 = biological target: T12, ETS2 (Homo sapiens, UniProt P15036 1-469)
T12 sequence: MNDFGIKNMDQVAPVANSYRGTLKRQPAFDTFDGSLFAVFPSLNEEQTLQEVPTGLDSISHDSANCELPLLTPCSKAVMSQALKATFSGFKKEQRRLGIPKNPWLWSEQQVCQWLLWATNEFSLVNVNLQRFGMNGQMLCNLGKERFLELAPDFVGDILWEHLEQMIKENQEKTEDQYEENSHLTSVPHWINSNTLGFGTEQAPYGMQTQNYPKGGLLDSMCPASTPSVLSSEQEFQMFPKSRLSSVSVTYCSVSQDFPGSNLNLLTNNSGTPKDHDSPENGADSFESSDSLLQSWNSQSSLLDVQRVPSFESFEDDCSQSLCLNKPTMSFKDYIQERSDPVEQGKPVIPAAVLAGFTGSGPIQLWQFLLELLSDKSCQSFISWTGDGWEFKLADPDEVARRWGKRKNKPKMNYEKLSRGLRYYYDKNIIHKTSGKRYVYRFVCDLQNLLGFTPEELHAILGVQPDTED
Summary of the method: as §1

Which results are given for CGTTGT?
binding signal (ELK1): 1.09 fold enrichment (6-mer frequency, TF over GST control); binding signal (GABPA): 1 fold enrichment (6-mer frequency, TF over GST control); binding signal (ERG): 1.02 fold enrichment (6-mer frequency, TF over GST control); binding signal (ELF1): 1.04 fold enrichment (6-mer frequency, TF over GST control); binding signal (ETV5): 1.01 fold enrichment (6-mer frequency, TF over GST control); binding signal (ELK4): 1.14 fold enrichment (6-mer frequency, TF over GST control); binding signal (ETV2): 1.13 fold enrichment (6-mer frequency, TF over GST control); binding signal (ERF): 1.03 fold enrichment (6-mer frequency, TF over GST control); binding signal (ETV3L): 1.18 fold enrichment (6-mer frequency, TF over GST control); binding signal (SPDEF): 1.05 fold enrichment (6-mer frequency, TF over GST control); binding signal (ETV7): 1.1 fold enrichment (6-mer frequency, TF over GST control); binding signal (ETV3): 1.07 fold enrichment (6-mer frequency, TF over GST control); binding signal (ETV6): 1 fold enrichment (6-mer frequency, TF over GST control)

AGCGCT was tested. Which binding signal (GABPA) did it give?
Its binding signal is 1.04 fold enrichment (6-mer frequency, TF over GST control).

And the binding signal (ERG)?
The binding signal was 1.02 fold enrichment (6-mer frequency, TF over GST control).

And the binding signal (ELF1)?
Its binding signal is 1.05 fold enrichment (6-mer frequency, TF over GST control).

What about the binding signal (SPIB) of the same sequence?
The binding signal was 1.09 fold enrichment (6-mer frequency, TF over GST control).

And the binding signal (FEV)?
Its binding signal is 1 fold enrichment (6-mer frequency, TF over GST control).

What about the binding signal (ETV5) of the same sequence?
The binding signal was 1.01 fold enrichment (6-mer frequency, TF over GST control).

What about the binding signal (ELF4) of the same sequence?
Its binding signal is 1.06 fold enrichment (6-mer frequency, TF over GST control).

What about the binding signal (ETV1) of the same sequence?
The binding signal was 1.02 fold enrichment (6-mer frequency, TF over GST control).

What about the binding signal (ERF) of the same sequence?
Its binding signal is 1.04 fold enrichment (6-mer frequency, TF over GST control).

And the binding signal (ETV3L)?
Its binding signal is 1.08 fold enrichment (6-mer frequency, TF over GST control).

What about the binding signal (ETS2) of the same sequence?
The binding signal was 1.09 fold enrichment (6-mer frequency, TF over GST control).

And the binding signal (ETV3)?
The binding signal was 1.01 fold enrichment (6-mer frequency, TF over GST control).
